Several values for one entry are separate records, joined by “and”; a condition that tells them apart may be missing. Identical values can stand only once. About 83,000 compounds went through this panel and 20% of them were active in at least one assay; those are over-represented in the sample as a whole.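 Treatment: one concentration, 48 hours, 96-well format. Scoring: percent growth, with anything below 10 considered active.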 Activity calls are given as the source filed them.

In this experiment the test system is MDA-MB-468 breast. Kind of experiment: NCI-60 one-dose screen, 48 h (100 = growth as untreated, 0 = no growth, -100 = all killed). To be noted: 10 µM unless noted.
Consider `CCCCCCCCCCCCCCCCOc1ccc(S(=O)(=O)N(C)C)cc1[N+](=O)[O-]`, for which the growth was 84.2% (inactive).

For the compound `COc1ccc(-n2nc3c(c2-c2ccc(OC)c(OC)c2)-c2oncc2CC3)cc1`, the growth is 90.1% (inactive).

Regarding `C=C1C(=O)O[C@H]2[C@H]1CC/C(COC(=O)NCCOCCOCC(=O)Nc1ccc(OC)c(C(N)=O)c1O)=C\CC[C@@]1(C)O[C@@H]21`, the growth is 17% (inactive). `CC(=O)Nc1cccc2cc(O)ccc12`: the growth was 112% (inactive) and 101% (inactive) and 110% (inactive). Then `C#C[C@]1(O)CC[C@H]2[C@@H]3CC=C4c5sc(N=C(N)N)nc5CC[C@]4(C)[C@H]3CC[C@@]21C`, with -31.7% (active); and `O=C1NCCS(=O)(=O)/C1=C\C=C\c1cccc(C(F)(F)F)c1`, with 17.9% (inactive). Consider `COc1cc(/C=C2\C(=O)N(CCOc3cc(O)c4c(=O)cc(-c5ccccc5)oc4c3)c3ccccc32)cc(OC)c1O`, for which the growth is 89.6% (inactive). For `CC1COCC(C)N1C1=C(Cl)C(=O)c2ccccc2C1=O` (stereo not given) the value was -92% (active).

With `CCN(C)CCCOc1ccc(/C(=C(\C)Cc2cccc(OC)c2)c2ccc(OC(C)=O)cc2)cc1`, the growth is 101% (inactive). Turning to `Cn1ncc2c(C(=O)c3ccc(F)cc3)nc(C(C)(C)C)nc21`, the growth was 93.5% (inactive). For `CSc1nsc(N)n1` the value was 103% (inactive); for `COc1ccc(C(C)=O)cc1N1C(=O)C2C(C1=O)C1(c3ccccc3)C(=O)C2(c2ccccc2)C(c2ccc(C)cc2)=C1c1ccc(C)cc1` (stereo not given), 13.9% (inactive); for `COC(=O)[C@H]1Cc2c([nH]c3ccccc23)[C@H](c2ccc3c(c2)OCO3)N1`, 102% (inactive). Regarding `COc1ccc(C2=NN(c3ccc(S(N)(=O)=O)cc3)C(c3cn(-c4ccccc4)nc3-c3ccc(Cl)cc3)C2)cc1` (stereo not given), the growth is 106% (inactive). For `COc1ccc(C2NC(=O)C(C#N)c3c2sc2c(F)cccc32)c(OC)c1` (stereo not given) the value was 24.3% (inactive); for `OCCNc1nc(NCCO)nc(Nc2ccc(C3=NN(c4ccc(Cl)cc4)C(c4ccc(Cl)cc4)C3)cc2)n1` (stereo not given), 85.7% (inactive). Then `O=Nc1ccc2ccccc2c1O`, with 68.3% (inactive). Consider `S=c1sc2c(Cl)nc(-c3cccnc3)nc2n1-c1ccccc1`, for which the growth was -34.2% (active).

Turning to `COc1ccc(OC)c(NC(=O)/C(C#N)=C/c2ccco2)c1`, the growth was 85.2% (inactive). Then `Cc1ccc(OCCCCCCNCCO)c(C)c1`, with -15.9% (active); and `N#CC(C#N)N=Nc1ccc(Cl)cc1Cl`, with 58.8% (inactive); and `O=C(O)CCCCCN1C(=O)/C(=C/c2ccc(O)c(O)c2)SC1=S`, with 103% (inactive). Consider `COc1c(N2CC3CCCNC3C2)c(F)cc2c(=O)c(C(=O)N/N=C/c3ccccc3)cn(C3CC3)c12` (stereo not given), for which the growth is 83.7% (inactive).

With `N#C/C(=C\c1c(-c2ccccc2)[nH]c2ccccc12)S(=O)(=O)c1ccccc1`, the growth is 20.5% (inactive).

For the compound `CC(C)OP(=O)(O)c1ncc(-c2ccc(C(F)(F)F)cc2)c(NC2CCCCCC2)n1`, the growth was 28% (inactive).

In the case of `CCOC(=O)c1cc(/C=C/c2ccc(Cl)cc2Cl)on1`, the growth was 37.6% (inactive). For `O=C(CCCCNC(=O)c1nc(-c2ccccc2)n(-c2ccccc2)n1)NO` the value was 55.4% (inactive); for `NC(N)=Nc1ccc(Oc2cccc(Nc3ccc(Cl)cc3)c2)cn1`, -27.9% (active); for `CCOC(=O)/C=C1/SC(=Nc2ccc(C#N)cc2)N(Cc2ccco2)C1=O`, 27.5% (inactive).

Regarding `Nc1nc(-c2cccc(Br)c2)cc(-c2cc3ccccc3oc2=O)n1`, the growth was 91.8% (inactive). Take `CCOC(=S)Sc1ccc([N+](=O)[O-])cc1[N+](=O)[O-]`: the growth was 52.7% (inactive). For `O=C1Nc2cc(-c3ccc(O)cc3)ccc2/C1=C/c1ccc[nH]1` the value was -29.2% (active); for `CCSc1nc2ccccc2o1`, 111% (inactive).

Regarding `C=CN(C(=O)N1CCN(c2cc3c(cc2F)c(=O)c(C(=O)O)cn3C2CC2)CC1)c1nc(-c2ccc(OC)cc2)cs1`, the growth was 13.4% (inactive). With `NC(=S)N/N=C/c1ccc(OC(=O)COc2ccc(Cl)cc2)cn1`, the growth was 24.6% (inactive). For `N#CCCN=Nc1c(O)[nH]c2ccc(F)cc12` the value was 98.9% (inactive); for `O=S(=O)(Nc1ccc(I)c(Cl)c1)c1ccc(-c2cnc(C3CC3)o2)cc1`, -9.49% (active); for `C=C1C(=O)O[C@H]2[C@H]1CC/C(COC(=O)NCCc1ccc(OC)c(OC)c1)=C\CC[C@@]1(C)O[C@@H]21`, 16.9% (inactive). For `O=C(O)c1ccc(-n2cc(/C=N/Nc3ccc(F)cc3)c(-c3cccc(C(F)(F)F)c3)n2)cc1` the value was 90.8% (inactive). Then `Cc1nc2sc(C(=O)Nc3ccccn3)c(N)c2cc1C(C)O` (stereo not given), with 38.4% (inactive).

These data come from PubChem BioAssay (NCI).
